The nature of test [1]: Nuclear factor erythroid 2-related factor 2/antioxidant responsive element (Nrf2/ARE) small molecule agonists: qHTS cell viability counter screen in human keratinocytes (AID 1919968; active = well fitted curve in the direction sought with a large enough effect in the repeat runs; an effect the other way counts as inactive or inconclusive; also: nearly all actives have a fitted effect of over 55% in size). Put shortly: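 In human HaCaT keratinocytes stably expressing an ARE-driven luciferase, compound exposure lasted 23 h at 37 C under 5% CO2. Viable cells are quantified with a protease-based fluorogenic reagent (CellTiter-Fluor) read 1 h after addition.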
On the technique in general: qHTS replaces the single test concentration by a dilution series.

Test [2] can be described thus: Nuclear factor erythroid 2-related factor 2/antioxidant responsive element (Nrf2/ARE) small molecule agonists: luciferase reporter gene qHTS assay in human keratinocytes (AID 1919969). Also: nearly all actives have a fitted effect of over 35% in size. Background: A reporter such as luciferase makes a cellular process visible.
For test [3], the target named is Gonadotropin-releasing hormone receptor (Homo sapiens) (UniProt P30968). Briefly: Human gonadotropin-releasing hormone receptor (GnRHR) small molecule agonists, calcium flux assay in GnRHR-HEK293 cells (AID 1920063). Also: nearly all actives have a fitted effect of over 35% in size. Put shortly: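 Intracellular calcium rise is the read-out: engineered human GnRHR HEK293 cells, dye-loaded, are exposed to DMSO-dissolved compounds and fluorescence at Ex/Em 480/540 is tracked for 3 min.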

Test [4] addresses KiSS-1 receptor (Homo sapiens) (UniProt Q969F8). Kind of test: Human kisspeptin (KISS1R) small molecule agonists, calcium flux assay in KISS1R-HEK293 cells (AID 1920064; active = well fitted curve in the direction sought with a large enough effect in the repeat runs; an effect the other way counts as inactive or inconclusive). Put shortly:
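Concentration-response testing used 15 concentrations in triplicate on human KISS1R-expressing HEK293 cells. Calcium-dependent fluorescence (Ex/Em 480/540) was followed kinetically for 3 min after compound transfer.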
A general note: Calcium assays in cells follow changes in intracellular calcium, usually with a dye or a luminescent sensor.

A short description of test [5]: G protein-coupled receptor (GPCR) small molecule agonists, calcium flux assay: HEK293 wild type cell line counter screen (AID 1920065). The essentials:
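Fluorescence intensity signals activation. After overnight (18 h) culture and a 1 h calcium dye load at 37 C, compounds are added by pin tool and the plate read at 480/540 nm for 3 min in 1 s steps.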

Test [6] can be described thus: p53 small molecule agonists, cell-based qHTS assay with human liver microsomes (AID 1963577). The essentials: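 p53RE-bla cells, 4,000/well, compound added after 5 h, with human liver microsomes 0.5 mg/mL and NADPH 0.5 mg/mL final; 16 h at 37 C, then LiveBLAzer 2 h RT, fluorescence.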
The nature of test [7]: p53 small molecule agonists, cell-based qHTS assay with rat liver microsomes (AID 1963578). The essentials:
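p53RE-bla cells, 4,000/well, pre-incubated 5 h, then given compounds plus rat liver microsomes (0.5 mg/mL final) and NADPH (0.5 mg/mL final). Incubation 16 h at 37 C; beta-lactamase reporter read by LiveBLAzer fluorescence after 2 h at room temperature.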

Test [8] can be described thus: p53 small molecule agonists, cell-based qHTS assay with human liver microsomes: qHTS cell viability counter screen (AID 1963579). Also: nearly all actives have a fitted effect of over 45% in size. Put shortly: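 p53RE-bla cells, 4,000/well, dosed 5 hours after plating, with human liver microsomes (0.5 mg/mL final) plus NADPH (0.5 mg/mL final), 16 hours at 37 C. Viability read as CellTiter-Glo luminescence after 30 min at room temperature.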

Test [9] in a line: p53 small molecule agonists, cell-based qHTS assay with rat liver microsomes: qHTS cell viability counter screen (AID 1963580). Also: nearly all actives have a fitted effect of over 45% in size. Put shortly:
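Rat liver microsome (0.5 mg/mL final) and NADPH (0.5 mg/mL final) co-incubation with compounds for 16 h at 37 C on HCT-116 p53RE-bla cells; cytotoxicity taken from intracellular ATP luminescence.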

The nature of test [10]: p53 small molecule agonists, cell-based qHTS assay (AID 1963582; active = well fitted activation curve with a large enough effect in the signal ratio in the repeat runs, not every such curve was filed as active; the % refers to the signal ratio). The essentials: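 After plating, p53RE-bla cells sat 5 h in the incubator; compounds or DMSO vehicle were pinned in; a 16 h incubation at 37 C followed; FRET substrate was added and, 2 h later at RT, fluorescence was measured.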
For test [11], the target named is 5-hydroxytryptamine receptor 2A (Homo sapiens) (UniProt P28223). Kind of test: 5-hydroxytryptamine receptor 2A (HTR2A) small molecule antagonists, cell-based qHTS assay (AID 1963586). Also: nearly all actives have a fitted effect of over 45% in size. The essentials: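 CHO cells stably expressing human HTR2A were plated for 18 h at 37 C, then loaded with calcium dye for 1 h. Compounds were preincubated 5 min at room temperature before DOI (4 nM solution) was added. Kinetic fluorescence was read for 3 min.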

For test [12] the target is unchanged. Kind of test: 5-hydroxytryptamine receptor 2A (HTR2A) small molecule agonists, cell-based qHTS assay (AID 1963587). Also: nearly all actives have a fitted effect of over 30% in size. The essentials: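 Kinetic calcium-flux fluorescence (2 min, 1 sec intervals) after compound addition in agonist mode. HTR2A-CHO cells were cultured 18 h, then dye-loaded 1 h at 37 C.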
Test [13] concerns the target Muscarinic acetylcholine receptor M1 (Homo sapiens) (UniProt P11229). Briefly: Cholinergic receptor muscarinic 1 (CHRM1) small molecule antagonists, cell-based qHTS assay (AID 1963588). Also: nearly all actives have a fitted effect of over 40% in size. Also: potency is read from the fitted curve at half-maximal effect. Put shortly: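 Compounds were tested at 15 concentrations in three independent runs. Dye-loaded CHRM1-CHO cells were exposed 5 min at room temperature before stimulation by acetylcholine added at 50nM. Intracellular calcium was read kinetically on FDSS for 3 min.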

For test [14] the target is unchanged. Briefly: Cholinergic receptor muscarinic 1 (CHRM1) small molecule agonists, cell-based qHTS assay (AID 1963589). Also: nearly all actives have a fitted effect of over 35% in size. The essentials: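 Fluorescent calcium dye reports M1 activation in stably transfected CHO cells. Compounds, 15 concentrations, added after 1 h dye loading at 37 C; kinetic reading at 1 sec intervals.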
The target in test [15] is Beta-2 adrenergic receptor (Homo sapiens) (UniProt P07550). Kind of test: Adrenergic beta2 receptor (ADRB2) small molecule antagonists, cell-based qHTS assay (AID 1963592). Also: series mostly up to about 92 µM; nearly all actives have a fitted effect of over 50% in size. The essentials: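 Assay format: CHO-ADRB2 cells, 18-20hr seeding at 37C/5% CO2, then compound plus 1nM isoproterenol agonist mix for 0.5hr RT. Homogeneous time-resolved fluorescence cAMP detection after 1hr, expressed as 665/615 nm ratio.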

The target in test [16] is D(2) dopamine receptor (Homo sapiens) (UniProt P14416). Kind of test: Dopamine D2 receptor (DRD2) small molecule agonists, cell-based qHTS assay (AID 1963594). Also: nearly all actives have a fitted effect of over 35% in size. Put shortly: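 cAMP accumulation in DRD2-HEK293 cells measured by HTRF after 1 h detection; compounds added 10 min before NKH477 (200nM […]) forskolin-analogue stimulation, 30 min at room temperature, with Ro20-1724 present at 0.1 mM final.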

Test [17] has the same target. Kind of test: Dopamine D2 receptor (DRD2) small molecule antagonists, cell-based qHTS assay (AID 1963595; active = well fitted inhibition curve with a large enough effect in the signal ratio in the repeat runs, with a control signal flat; the % refers to the signal ratio). Put shortly:
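Human DRD2 antagonist qHTS measuring cAMP by HTRF. The cells are exposed to compound for 10 min, then to NKH477 (200 nM) and quinpirole (12 nM) for 30 min at RT, with Ro20-1724 (0.1 mM) present throughout.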

A short description of test [18]: cAMP Responsive Elements (CRE) small molecule agonists, cell-based qHTS assay (AID 1963590). The essentials: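 Compound exposure lasted 3 h at 37 C/5% CO2 in CRE-bla HEK 293T cells grown in assay medium with 10% dialyzed FBS and 25 mM HEPES. Reporter signal came from LiveBLAzer B/G FRET substrate, 2 h, room temperature.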
Test [19] can be described thus: cAMP Responsive Elements (CRE) small molecule antagonists, cell-based qHTS assay (AID 1963591; active = well fitted inhibition curve with a large enough effect in the signal ratio in the repeat runs, not every such curve was filed as active; the % refers to the signal ratio). Put shortly:
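Stimulation used NKH477 at a final 0.25 uM for 3 h in compound-treated CRE-bla HEK293T cells, seeded 18 h beforehand. Reporter activity was measured with LiveBLAzer B/G FRET substrate after 2 h at room temperature.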

Unmarked numbers belong to inactive results. Inconclusive results are not listed. Active and inactive are the calls of the source. Unless noted, calls follow the shape of the full dose curve.

The source of these data is PubChem BioAssay (Tox21).

Sequence of Muscarinic acetylcholine receptor M1 (Homo sapiens) (P11229 whole entry, looked up): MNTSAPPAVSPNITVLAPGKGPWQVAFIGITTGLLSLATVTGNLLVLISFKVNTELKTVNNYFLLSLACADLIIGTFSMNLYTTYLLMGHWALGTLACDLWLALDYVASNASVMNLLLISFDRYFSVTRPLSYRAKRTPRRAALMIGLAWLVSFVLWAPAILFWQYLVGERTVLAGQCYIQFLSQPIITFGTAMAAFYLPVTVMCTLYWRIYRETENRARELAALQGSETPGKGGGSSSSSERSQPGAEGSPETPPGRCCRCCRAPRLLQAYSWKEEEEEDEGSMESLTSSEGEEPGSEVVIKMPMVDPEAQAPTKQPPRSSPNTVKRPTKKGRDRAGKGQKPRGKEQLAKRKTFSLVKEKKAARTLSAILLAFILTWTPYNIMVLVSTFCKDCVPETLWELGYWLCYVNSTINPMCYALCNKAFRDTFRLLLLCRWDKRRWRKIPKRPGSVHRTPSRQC
Sequence of Beta-2 adrenergic receptor (Homo sapiens) (P07550 whole entry, looked up): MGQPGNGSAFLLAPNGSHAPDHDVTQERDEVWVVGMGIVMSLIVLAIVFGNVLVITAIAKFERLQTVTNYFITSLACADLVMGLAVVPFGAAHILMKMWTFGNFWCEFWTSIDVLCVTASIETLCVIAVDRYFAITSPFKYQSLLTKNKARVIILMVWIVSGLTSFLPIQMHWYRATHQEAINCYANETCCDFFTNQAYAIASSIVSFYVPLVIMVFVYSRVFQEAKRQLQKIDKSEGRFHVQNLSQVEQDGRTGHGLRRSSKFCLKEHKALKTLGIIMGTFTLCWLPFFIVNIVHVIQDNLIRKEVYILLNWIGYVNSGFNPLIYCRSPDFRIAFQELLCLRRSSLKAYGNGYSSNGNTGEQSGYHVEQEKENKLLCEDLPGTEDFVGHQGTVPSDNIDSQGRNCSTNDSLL
Sequence of D(2) dopamine receptor (Homo sapiens) (P14416 whole entry, looked up): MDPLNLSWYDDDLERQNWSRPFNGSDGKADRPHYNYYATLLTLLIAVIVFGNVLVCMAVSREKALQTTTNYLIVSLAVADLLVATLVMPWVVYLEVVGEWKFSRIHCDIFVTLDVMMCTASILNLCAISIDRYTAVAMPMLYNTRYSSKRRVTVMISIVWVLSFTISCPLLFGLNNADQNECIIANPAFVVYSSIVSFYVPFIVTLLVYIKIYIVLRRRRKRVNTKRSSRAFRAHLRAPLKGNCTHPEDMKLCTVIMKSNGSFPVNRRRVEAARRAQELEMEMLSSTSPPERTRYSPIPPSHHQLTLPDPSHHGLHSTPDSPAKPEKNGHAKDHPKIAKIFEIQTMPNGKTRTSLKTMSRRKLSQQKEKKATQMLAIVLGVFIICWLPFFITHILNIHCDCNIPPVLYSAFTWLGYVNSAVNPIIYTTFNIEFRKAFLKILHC
Sequence of KiSS-1 receptor (Homo sapiens) (Q969F8 whole entry, looked up): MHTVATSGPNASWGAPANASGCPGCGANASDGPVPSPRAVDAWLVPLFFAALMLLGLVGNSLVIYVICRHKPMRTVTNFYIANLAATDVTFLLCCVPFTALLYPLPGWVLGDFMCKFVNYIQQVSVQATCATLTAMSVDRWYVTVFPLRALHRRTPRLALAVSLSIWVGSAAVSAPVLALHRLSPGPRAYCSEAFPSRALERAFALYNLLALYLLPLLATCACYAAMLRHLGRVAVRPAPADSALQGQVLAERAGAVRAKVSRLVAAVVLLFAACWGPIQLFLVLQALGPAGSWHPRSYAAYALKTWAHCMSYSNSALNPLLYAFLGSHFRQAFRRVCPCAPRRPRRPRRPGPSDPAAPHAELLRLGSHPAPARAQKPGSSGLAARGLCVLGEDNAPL
Sequence of 5-hydroxytryptamine receptor 2A (Homo sapiens) (P28223 whole entry, looked up): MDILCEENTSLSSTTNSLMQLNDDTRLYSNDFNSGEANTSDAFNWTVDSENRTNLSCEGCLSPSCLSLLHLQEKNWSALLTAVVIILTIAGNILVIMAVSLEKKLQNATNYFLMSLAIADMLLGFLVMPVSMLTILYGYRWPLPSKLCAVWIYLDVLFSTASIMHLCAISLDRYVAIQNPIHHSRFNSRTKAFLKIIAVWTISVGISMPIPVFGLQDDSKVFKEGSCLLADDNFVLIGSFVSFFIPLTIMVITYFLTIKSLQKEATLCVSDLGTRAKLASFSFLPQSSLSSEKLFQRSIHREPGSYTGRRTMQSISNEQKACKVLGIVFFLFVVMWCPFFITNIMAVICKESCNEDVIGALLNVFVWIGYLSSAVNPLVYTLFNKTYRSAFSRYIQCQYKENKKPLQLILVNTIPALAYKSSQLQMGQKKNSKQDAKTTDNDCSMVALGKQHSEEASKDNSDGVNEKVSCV
Sequence of Gonadotropin-releasing hormone receptor (Homo sapiens) (P30968 whole entry, looked up): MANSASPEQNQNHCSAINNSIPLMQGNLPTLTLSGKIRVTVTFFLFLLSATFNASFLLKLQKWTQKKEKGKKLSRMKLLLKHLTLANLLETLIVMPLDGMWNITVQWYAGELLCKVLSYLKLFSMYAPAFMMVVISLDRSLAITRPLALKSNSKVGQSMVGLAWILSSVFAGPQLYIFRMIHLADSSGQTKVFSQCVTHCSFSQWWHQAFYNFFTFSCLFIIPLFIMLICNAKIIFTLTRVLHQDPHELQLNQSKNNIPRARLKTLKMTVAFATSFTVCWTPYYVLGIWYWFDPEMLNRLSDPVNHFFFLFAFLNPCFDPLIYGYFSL

For the compound `O=C(Nc1cccc2c(=O)cc(-c3nn[nH]n3)oc12)c1ccc(OCCCCc2ccccc2)cc1`, the Potency entry in test [1], in test [2], in [3], in test [6], in test [7] and in test [8] was “inactive” each time. Further, the Potency entry in test [9], in test [10], in test [11], in [12], in [13] and in test [14] was “inactive” throughout. Moreover, the Potency entry in [15], in [16] and in [17] was “inactive” each time. The outcome in test [4] and in test [5] was inactive.
In the case of `Nc1ccc(S(=O)(=O)O)cc1`, the Potency result in test [1], in [2], in [3], in [6], in [7] and in [8] was “inactive” throughout. Also, the Potency entry in test [9], in [10], in test [11], in test [12], in [13] and in test [14] was “inactive” each time. Also, the Potency entry in test [18], in [19], in test [15], in [16] and in [17] was “inactive” throughout. Further, the outcome in test [4] and in test [5] was inactive.
For `C[N+]12CCC(CC1)C(OC(=O)C(O)(c1ccccc1)c1ccccc1)C2` (centres undefined), the Potency entry in test [1], in test [2], in test [3], in test [6], in [7] and in test [8] was “inactive” each time. In addition, the Potency result in test [9], in test [10], in test [11], in [12], in test [18] and in [19] was “inactive” in each case. Further, the Potency entry in test [15], in test [16] and in test [17] was “inactive” throughout. The outcome in [4] and in test [5] was inactive. Besides, in test [13], the Potency was 1.3 nM (active).
Regarding `Cc1cccc2sc(N)nc12`, the Potency entry in test [1], in [2], in test [3], in [6], in [7] and in test [8] was “inactive” throughout. Further, the Potency result in [9], in test [10], in test [11], in test [12], in [13] and in test [14] was “inactive” in each case. The Potency result in [18], in test [16] and in test [17] was “inactive” in each case. For the same compound, the outcome in test [4] and in test [5] was inactive.
As to `O=C(O)CCCc1ccccc1`, the Potency entry in test [1], in test [2], in test [3], in test [6], in test [7] and in test [8] was “inactive” each time. The Potency result in test [9], in test [10], in test [11], in test [12], in test [13] and in test [14] was “inactive” in each case. The Potency entry in test [19], in test [15], in test [16] and in test [17] was “inactive” each time. Also, the result in [4] and in [5] was inactive.
Regarding `CCCCCCCCC(=O)Cl`, the Potency result in test [1], in [2], in test [3], in [6], in test [7] and in [8] was “inactive” throughout. The Potency result in test [9], in [10], in test [11], in test [12], in [13] and in test [14] was “inactive” in each case. The Potency result in test [19], in test [15], in test [16] and in [17] was “inactive” each time. The result in test [4] and in [5] was inactive.
On to `COCCOCCOCCOC`, for which the Potency entry in test [1], in test [2], in test [3], in test [6], in test [7] and in test [8] was “inactive” each time. The Potency entry in test [9], in [10], in test [11], in test [12], in test [13] and in test [18] was “inactive” each time. The Potency entry in test [19], in test [15] and in [17] was “inactive” each time. Also, the result in test [4] and in test [5] was inactive.
